These results are taken from PubChem BioAssay.

Experiment [1] can be described thus: antimalarial activity against Dd2 strain (AID 2302;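 active = growth inhibition above 50% at the single 2 µM test dose, taken to imply half-maximal potency below 2 µM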;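 note: 0% = DMSO untreated growth and 100% = chloroquine plus artemisinin killed control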). As to conditions: P. falciparum Dd2 in RBCs, LDH growth readout, 72 h; at 2 µM; stronger effect = higher value.
Experiment [2] can be described thus: human hepatoma cell viability loss – ATP luminescence, cytotoxicity control for P. falciparum antimalarial project, primary screen (AID 2303;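 active = inhibition above 50%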;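 note: 0% = DMSO wells and 100% = digitonin-killed cells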). As to conditions: HepG2 viability, 24-48 h, at 10 µM, stronger effect = higher value.
The target of experiment [3] is L-lactate dehydrogenase (Plasmodium falciparum (isolate CDC / Honduras)) (UniProt Q27743). The experiment can be described thus: PfLDH activity inhibition – cell lysate, 3D7 strain, counter-screen for P. falciparum growth inhibition project (AID 2304).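 Note: 0% = vehicle and 100% = reference inhibitor.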 As to conditions: P. falciparum 3D7 crude extract, LDH APAD/NBT absorbance; at 2 µM; stronger effect = higher value.
L-lactate dehydrogenase (Plasmodium falciparum (isolate CDC / Honduras)), sequence (Q27743 whole entry, looked up): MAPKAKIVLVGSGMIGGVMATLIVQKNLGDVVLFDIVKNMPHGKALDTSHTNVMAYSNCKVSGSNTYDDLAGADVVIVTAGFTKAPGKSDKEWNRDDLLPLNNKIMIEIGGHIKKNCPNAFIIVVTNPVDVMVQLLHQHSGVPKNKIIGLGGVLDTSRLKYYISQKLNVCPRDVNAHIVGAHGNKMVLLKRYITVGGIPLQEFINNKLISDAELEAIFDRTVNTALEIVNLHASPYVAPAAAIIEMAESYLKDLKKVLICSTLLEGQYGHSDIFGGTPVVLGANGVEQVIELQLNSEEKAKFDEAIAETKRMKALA
A short description of experiment [4]: inhibition of 3D7 malaria parasite growth – strain 3D7 (AID 2306).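 Note: 0% = DMSO wells and 100% = chloroquine plus artemisinin control wells.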 As to conditions: P. falciparum 3D7 erythrocytic growth, LDH absorbance, 72 h; at 2 µM; stronger effect = higher value.
For experiment [5], the target named is Calcium-dependent protein kinase 1 (Plasmodium falciparum (isolate 3D7)) (UniProt P62344). The experiment can be described thus: PfCDPK1 kinase inhibitors, biochemical, TCAMS library (AID 1159585; cut-off not given, nearly all actives have IC50 up to about 0.98 µM;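 note: inhibitors leave more ATP so luminescence rises with inhibition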). As to conditions: recombinant PfCDPK1, Kinase-Glo ATP depletion luminescence.
Calcium-dependent protein kinase 1 (Plasmodium falciparum (isolate 3D7)), sequence (P62344 whole entry, looked up): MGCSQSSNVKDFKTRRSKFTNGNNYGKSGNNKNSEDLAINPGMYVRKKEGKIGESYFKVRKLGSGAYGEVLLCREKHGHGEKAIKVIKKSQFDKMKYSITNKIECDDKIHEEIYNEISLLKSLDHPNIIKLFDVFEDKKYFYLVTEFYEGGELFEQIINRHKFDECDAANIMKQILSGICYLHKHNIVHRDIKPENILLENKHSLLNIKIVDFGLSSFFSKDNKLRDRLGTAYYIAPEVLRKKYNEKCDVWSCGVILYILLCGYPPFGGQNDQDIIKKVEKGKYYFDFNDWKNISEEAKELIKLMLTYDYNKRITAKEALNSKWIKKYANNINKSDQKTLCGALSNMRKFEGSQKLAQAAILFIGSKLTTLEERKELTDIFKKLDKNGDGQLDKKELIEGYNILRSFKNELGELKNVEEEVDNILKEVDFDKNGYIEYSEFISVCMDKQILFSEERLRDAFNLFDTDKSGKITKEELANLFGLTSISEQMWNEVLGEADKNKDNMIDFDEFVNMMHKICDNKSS
For experiment [6], the target named is Plasmodium falciparum protein kinase 6 (PK6, PF3D7_1337100) (UniProt Q8IDW1). The experiment can be described thus: PfPK6 kinase inhibitors, biochemical, TCAMS library (AID 1159586). As to conditions: recombinant PfPK6, Kinase-Glo ATP depletion luminescence. A general note: Kinase-Glo measures the ATP left after a reaction by luminescence.
Plasmodium falciparum protein kinase 6 (PK6, PF3D7_1337100), sequence (Q8IDW1 1-305): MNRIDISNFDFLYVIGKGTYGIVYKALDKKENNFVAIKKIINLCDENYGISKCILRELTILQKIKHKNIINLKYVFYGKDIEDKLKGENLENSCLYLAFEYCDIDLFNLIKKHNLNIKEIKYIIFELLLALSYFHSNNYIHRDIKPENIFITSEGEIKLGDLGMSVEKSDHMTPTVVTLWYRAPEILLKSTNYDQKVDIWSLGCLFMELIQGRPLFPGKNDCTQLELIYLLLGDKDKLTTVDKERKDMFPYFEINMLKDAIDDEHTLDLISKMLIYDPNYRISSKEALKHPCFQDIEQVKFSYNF
Experiment [7] has as its target Protein kinase 7 (PK7), Plasmodium falciparum 3D7 (PF3D7_0213400) (UniProt Q7YTF7). The experiment can be described thus: inhibition of Plasmodium PK7 catalytic activity – biochemical, TCAMS antimalarial set, Kinase-Glo luminescence (AID 1159587). As to conditions: recombinant PfPK7, Kinase-Glo ATP depletion luminescence.
The target in experiment [8] is Calcium-dependent protein kinase 4 (Plasmodium falciparum (isolate 3D7)) (UniProt Q8IBS5). The experiment can be described thus: PfCDPK4 kinase inhibitors, biochemical, TCAMS library (AID 1159588; cut-off not given, nearly all actives have IC50 up to about 0.91 µM). As to conditions: recombinant PfCDPK4, Kinase-Glo ATP depletion luminescence.
Calcium-dependent protein kinase 4 (Plasmodium falciparum (isolate 3D7)), sequence (Q8IBS5 whole entry, looked up): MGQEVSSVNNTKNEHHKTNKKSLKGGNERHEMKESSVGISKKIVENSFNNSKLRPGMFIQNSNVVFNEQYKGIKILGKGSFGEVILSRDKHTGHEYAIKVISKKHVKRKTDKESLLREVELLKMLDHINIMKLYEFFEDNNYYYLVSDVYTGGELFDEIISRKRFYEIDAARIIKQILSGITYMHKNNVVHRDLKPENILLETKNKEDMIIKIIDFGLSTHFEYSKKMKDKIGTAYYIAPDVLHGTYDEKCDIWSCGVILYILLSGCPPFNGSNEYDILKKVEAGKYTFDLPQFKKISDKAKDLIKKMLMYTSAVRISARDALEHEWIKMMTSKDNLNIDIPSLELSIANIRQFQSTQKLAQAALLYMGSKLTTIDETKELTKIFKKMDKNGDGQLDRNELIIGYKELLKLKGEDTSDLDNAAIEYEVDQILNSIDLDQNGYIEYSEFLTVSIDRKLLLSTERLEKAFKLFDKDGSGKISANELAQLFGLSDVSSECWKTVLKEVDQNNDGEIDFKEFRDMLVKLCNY

Unmarked numbers belong to inactive results. For some assays here: Potency and affinity values are given separately. The source made the active and inactive calls. Unless noted, the rule behind the calls is not given here.

Protein kinase 7 (PK7), Plasmodium falciparum 3D7 (PF3D7_0213400), sequence (Q7YTF7 1-343): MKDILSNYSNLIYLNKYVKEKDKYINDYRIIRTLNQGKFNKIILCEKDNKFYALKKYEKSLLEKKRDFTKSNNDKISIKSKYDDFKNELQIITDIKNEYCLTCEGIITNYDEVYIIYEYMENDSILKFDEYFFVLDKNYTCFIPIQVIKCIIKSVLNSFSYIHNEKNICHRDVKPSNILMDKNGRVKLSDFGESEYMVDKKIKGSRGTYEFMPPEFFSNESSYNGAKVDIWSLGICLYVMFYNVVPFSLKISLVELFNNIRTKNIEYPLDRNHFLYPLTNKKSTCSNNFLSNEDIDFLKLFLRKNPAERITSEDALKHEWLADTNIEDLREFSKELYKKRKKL

What is called inhibition is the relative decrease from the control value, in per cent. Turning to `COc1ccc(NC(=O)[C@H](Cc2ccccc2)Nc2cc(C)nc(NCCc3ccccn3)n2)cc1`, the growth inhibition is 39% in experiment [1] and 99% (active) in experiment [4]. The inhibition in experiment [2] was -7%; in experiment [3], -3%. In addition, the outcome in experiment [5], in experiment [6], in experiment [7] and in experiment [8] was inactive.
As to `O=C(Nc1cccc(-c2ccc(-c3nc4ccc(F)cc4[nH]3)cc2)c1)Nc1ccc(F)c(F)c1F`, the growth inhibition in experiment [1] and in experiment [4] was 98% (active) each time. Further, the inhibition in experiment [2] was 53% (active); in experiment [3], 3%. The result in experiment [5], in experiment [6], in experiment [7] and in experiment [8] was inactive.
Turning to `Cc1ccc(-n2c(C)nc3c(Nc4ccc(-c5ccncc5)cc4)ncnc32)c(C)c1`, the growth inhibition in experiment [1] and in experiment [4] was 99% (active) throughout. Moreover, the inhibition in experiment [2] was 38%; in experiment [3], -4%. Moreover, the result in experiment [5], in experiment [6], in experiment [7] and in experiment [8] was inactive.
With `CN(CCN1CCC(c2c[nH]c3ccccc23)CC1)C(=O)OCCCCCNC(=O)/C=C/c1ccc(Cl)c(Cl)c1`, the growth inhibition in experiment [1] was 44%; in experiment [4], 95% (active). Also, the inhibition was 39% in experiment [2] and -4% in experiment [3]. The result in experiment [5], in experiment [6], in experiment [7] and in experiment [8] was inactive.
For the compound `N#Cc1ccc(N2CCN(Cc3cccc(-c4ccc(-c5nc6ccc(C(F)(F)F)cc6[nH]5)s4)c3)CC2)nc1`, the growth inhibition in experiment [1] is 52% (active); in experiment [4] it was 96% (active). Besides, the inhibition in experiment [2] is 31%; in experiment [3], -4%. Besides, the outcome in experiment [5], in experiment [6], in experiment [7] and in experiment [8] was inactive.
As to `O=C(Nc1ccc(OC2CCN(Cc3ccc(F)cc3)CC2)c(Cl)c1)c1ccc(F)cc1`, the results for the growth inhibition in experiment [1] and in experiment [4] were 95% (active) and 97% (active), respectively. For the same compound, the figures for the inhibition in experiment [2] and in experiment [3] were 37% and -1%, respectively. Besides, the result in experiment [5], in experiment [6], in experiment [7] and in experiment [8] was inactive.
For `Cc1ccccc1C1CCN(C2CCC(NC(=O)/C=C/c3ccccc3C(F)(F)F)CC2)CC1` (configuration not stated), the growth inhibition in experiment [1] is 6%; in experiment [4] it was 83% (active). Moreover, the values for the inhibition in experiment [2] and in experiment [3] were 63% (active) and -1%, respectively. For the same compound, the result in experiment [5], in experiment [6], in experiment [7] and in experiment [8] was inactive.
In the case of `CC(C)(C)c1ccc(NC(=O)c2cccc(CN3CCCN(Cc4cccc(Cl)c4)CC3)c2)cc1`, the growth inhibition in experiment [1] is 30%; in experiment [4] it was 85% (active). In addition, the inhibition in experiment [2] was 61% (active); in experiment [3], 3%. Further, the result in experiment [5], in experiment [6], in experiment [7] and in experiment [8] was inactive.
`c1ccc(Oc2ccc(Nc3ccnc4cc(-c5ccc(CNCCN6CCOCC6)o5)ccc34)cc2)nc1`: the growth inhibition in experiment [1] is 100% (active); in experiment [4], 101% (active). Also, the values for the inhibition in experiment [2] and in experiment [3] were -7% and -2%, respectively. Besides, the outcome in experiment [5], in experiment [6], in experiment [7] and in experiment [8] was inactive.
On to `CC(C)(C)c1ccc(CN2CCC(NC(=O)c3ccc(-c4cccc(F)c4)s3)CC2)cc1`, for which the growth inhibition in experiment [1] is 24%; in experiment [4], 92% (active). Further, the inhibition in experiment [2] was 35%; in experiment [3], 0%. Besides, the result in experiment [5], in experiment [6], in experiment [7] and in experiment [8] was inactive.
Consider `O=C(CCCCCNC(=O)c1ccc(O)c(-c2ccc(Cl)c(Cl)c2)c1)NCc1cccc(C(F)(F)F)c1`, for which the growth inhibition in experiment [1] is 10%; in experiment [4], 92% (active). The inhibition in experiment [2] and in experiment [3] was 2% each time. For the same compound, the outcome in experiment [5], in experiment [6], in experiment [7] and in experiment [8] was inactive.
Consider `Cc1ccc2nc(C)cc(NN=Cc3ccccc3[N+](=O)[O-])c2c1`, for which the growth inhibition is 100% (active) in experiment [1] and 102% (active) in experiment [4]. For the same compound, the inhibition was 5% in experiment [2] and -1% in experiment [3]. The result in experiment [5], in experiment [6], in experiment [7] and in experiment [8] was inactive.
Take `O=C(C1CCCC1)N1CCOC(CCN2CCC(c3ccccc3)CC2)(c2ccc(Cl)c(Cl)c2)C1` (configuration not stated): the values for the growth inhibition in experiment [1] and in experiment [4] were 77% (active) and 88% (active), respectively. Also, the inhibition in experiment [2] is 16%; in experiment [3], 0%. Moreover, the outcome in experiment [5], in experiment [6], in experiment [7] and in experiment [8] was inactive.
`NCc1ccc(-c2cccc(CNC3CCN(Cc4ccccc4)CC3)c2)cc1`: the growth inhibition in experiment [1] was 50% (active); in experiment [4], 100% (active). For the same compound, the inhibition in experiment [2] was 24%; in experiment [3], -7%. For the same compound, the outcome in experiment [5], in experiment [6], in experiment [7] and in experiment [8] was inactive.
Take `CCNc1cc(C)nc(Nc2ccc(NS(=O)(=O)c3cc(OC)ccc3OC)cc2)n1`: the results for the growth inhibition in experiment [1] and in experiment [4] were 36% and 100% (active), respectively. For the same compound, the inhibition in experiment [2] is 56% (active); in experiment [3], -1%. Also, the outcome in experiment [5], in experiment [6], in experiment [7] and in experiment [8] was inactive.
With `O=C(Nc1ccc(Cl)c(C(F)(F)F)c1)Nc1ccc(Cl)c(C(F)(F)F)c1`, the growth inhibition in experiment [1] is 96% (active); in experiment [4] it was 94% (active). For the same compound, the values for the inhibition in experiment [2] and in experiment [3] were 1% and 6%, respectively. In addition, the result in experiment [5], in experiment [6], in experiment [7] and in experiment [8] was inactive.
For the compound `Cc1cccc(NC(=O)c2cnc(N3CCN(c4ccncc4)CC3)c(Cl)c2)c1`, the results for the growth inhibition in experiment [1] and in experiment [4] were 54% (active) and 100% (active), respectively. In addition, the inhibition in experiment [2] was 36%; in experiment [3], -2%. Also, the result in experiment [5], in experiment [6], in experiment [7] and in experiment [8] was inactive.
On to `CN(C(=O)/C=C/c1cc(C(F)(F)F)ccc1F)C1CCN(CCCCCNC(=O)/C=C/c2ccc(Cl)c(Cl)c2)CC1`, for which the growth inhibition is 68% (active) in experiment [1] and 101% (active) in experiment [4]. The values for the inhibition in experiment [2] and in experiment [3] were 71% (active) and 3%, respectively. Besides, the result in experiment [5], in experiment [6], in experiment [7] and in experiment [8] was inactive.
On to `CCOC(=O)c1c(C)noc1Nc1ccc(OC)cc1`, for which the values for the growth inhibition in experiment [1] and in experiment [4] were -6% and 99% (active), respectively. The inhibition is -1% in experiment [2] and -6% in experiment [3]. The outcome in experiment [5], in experiment [6], in experiment [7] and in experiment [8] was inactive.
